The source of these data is PubChem BioAssay AID623911 (Vanderbilt High Throughput Screening Facility, 2012).

The campaign covered roughly 2,100 compounds. About 770 (37%) were called active. This is one part of the list. Unmarked numbers belong to inactive results.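 Rule for the calls: active = by-eye trace score of 1 for enhancers or -1 for inhibitors, so actives lie on both sides (some results past the limit were not filed as active); inactive = score 0, or 3 fluorescent, or 4 baseline rise.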

The target of this assay is G protein-activated inward rectifier potassium channel 2 (Homo sapiens) + G protein-activated inward rectifier potassium channel 1 (Homo sapiens) (UniProt P48051+P48549). As to the kind of experiment: GIRK1/2 thallium flux modulators, retest, confirmation, cell-based, HEK293 rmGlu8/hGIRK1/2, FluoZin-2 (AID 623911). The note with it: HEK293 rmGlu8/hGIRK1/2, thallium flux FluoZin-2; actives lie on both sides; glutamate co-added at its EC20 level.
Sequence of G protein-activated inward rectifier potassium channel 2 (Homo sapiens) + G protein-activated inward rectifier potassium channel 1 (Homo sapiens) (P48051 whole entry, looked up): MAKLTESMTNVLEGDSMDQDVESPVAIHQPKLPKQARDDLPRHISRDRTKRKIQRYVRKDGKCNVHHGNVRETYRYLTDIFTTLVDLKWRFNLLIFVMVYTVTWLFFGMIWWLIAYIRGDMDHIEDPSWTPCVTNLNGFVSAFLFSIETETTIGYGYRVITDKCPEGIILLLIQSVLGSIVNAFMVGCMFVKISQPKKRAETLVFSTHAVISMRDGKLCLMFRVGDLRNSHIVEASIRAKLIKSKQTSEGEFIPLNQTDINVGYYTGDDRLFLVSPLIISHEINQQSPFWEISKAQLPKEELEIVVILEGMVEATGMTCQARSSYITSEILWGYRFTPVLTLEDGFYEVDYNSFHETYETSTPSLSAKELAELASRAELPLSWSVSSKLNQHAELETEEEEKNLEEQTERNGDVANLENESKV
Sequence of G protein-activated inward rectifier potassium channel 2 (Homo sapiens) + G protein-activated inward rectifier potassium channel 1 (Homo sapiens) (P48549 whole entry, looked up): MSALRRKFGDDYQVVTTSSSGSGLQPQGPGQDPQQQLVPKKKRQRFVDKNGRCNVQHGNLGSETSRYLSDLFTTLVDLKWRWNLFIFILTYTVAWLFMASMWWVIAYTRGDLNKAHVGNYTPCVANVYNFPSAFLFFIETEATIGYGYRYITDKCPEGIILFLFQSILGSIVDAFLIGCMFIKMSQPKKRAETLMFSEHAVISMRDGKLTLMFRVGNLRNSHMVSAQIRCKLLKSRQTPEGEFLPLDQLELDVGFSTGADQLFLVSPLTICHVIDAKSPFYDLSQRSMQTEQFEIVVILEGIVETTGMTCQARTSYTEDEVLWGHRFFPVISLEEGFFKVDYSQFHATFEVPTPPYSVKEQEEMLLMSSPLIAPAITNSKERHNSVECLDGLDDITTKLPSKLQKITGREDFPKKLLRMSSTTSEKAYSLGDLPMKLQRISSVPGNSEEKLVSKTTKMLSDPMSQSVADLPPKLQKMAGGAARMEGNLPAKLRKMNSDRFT
Take `O=C(NNS(=O)(=O)c1ccccc1F)c1cccc(S(=O)(=O)N2CCOCC2)c1`: the manual score was 0.
Regarding `O=C(O)C1C2C=CC3(CN(C4CCCC4)C(=O)C13)O2` (centres undefined), the manual score is 0.
As for `CCn1c(=O)cc(OCC(=O)Nc2cccc(C)n2)c2ccccc21`, the manual score is 0.
For `CN(C)C(=O)CSc1cccc2cccnc12`, the manual score is 0.
For `COc1ccc2cc(Br)ccc2c1CC(=O)NC1CC(C)(C)NC(C)(C)C1` the value was 0.
As to `CC(C)(C)S(=O)(=O)c1ccc(S(=O)(=O)C(C)(C)C)s1`, the manual score is 0.
As for `O=S(=O)(c1ccc(-c2nnc(SCc3nnc(-c4ccccc4)o3)o2)cc1)N1CCCC1`, the manual score is 0.
Consider `N#Cc1c(-c2ccco2)nc(SCc2ccc(F)cc2)[nH]c1=O`, for which the manual score was 0.
Take `CCCCN(C)CC(O)Cn1cc(/C=C/C(=O)c2cccs2)c2ccccc21` (centres undefined): the manual score is 3.
For `CCOC(=O)c1ccccc1Nc1cn(C(C)=O)c2ccccc12` the value was -0.5.
For `CC(c1ccccc1)n1c(SCC(=O)N2CC(=O)Nc3ccccc32)nc2ccccc2c1=O` (centres undefined) the value was 0; for `CCc1ccc(C(=O)OCC(=O)Nc2cccc(S(=O)(=O)NC3=NCCCCC3)c2)cc1`, 1 (active); for `C=CCn1c(=O)c2c(C)c(C)sc2n2c(Nc3ccc(OC)cc3)nnc12`, -0.5.
As for `c1ccc2c(NC3CCCC3)nnc(NC3CCCC3)c2c1`, the manual score was -1 (active).
For `Cc1cccc(C(=O)NC(=S)NNC(=O)c2ccc(Cl)cc2)c1` the value was 1 (active).
For the compound `CCOC(=O)c1[nH]c(C)c(C(=O)NC2CCCCC2)c1C`, the manual score is 0.
The figure for `CC1Cc2ccccc2N1C(=S)NC(=O)c1ccc(Cl)cc1Cl` (centres undefined) is 1 (active); for `O=C(Nc1cc(Cl)ccc1Oc1ccccc1)c1ccccc1F` it is 0.
For `CSCSC1=C(C#N)C(c2ccccc2Cl)C(C(C)=O)=C(C)N1` (centres undefined) the value was -1 (active); for `Cc1ccccc1C(=O)NC(=S)Nc1sc2c(c1C#N)CCCC2`, 0; for `C=CCOn1c(=O)c(-c2cccs2)[n+]([O-])c2ccccc21`, 3.
On to `O=C(c1cc(-c2ccccc2)on1)N1CCCC1`, for which the manual score was 0.
Consider `Cc1cccc(N2C(N)=NC(N)=NC23CCCCC3)c1`, for which the manual score was 0.
The figure for `Cc1ccc(/C=C/C(=O)c2ccccc(=O)c2O)cc1C` is 1 (active); for `CN1CCN(CC(=O)N2c3ccccc3C(C)(c3ccccc3)CC2(C)C)CC1` (centres undefined) it is -1 (active); for `CC1(C)Cc2c(sc3[nH]c(=S)n(Cc4ccccc4)c(=O)c23)CO1` it is 1 (active).
The figure for `C/C(CC(O)c1ccc2ccccc2n1)=N/O` (centres undefined) is 0; for `O=C(NN=c1c(=O)c2ccccc2c1=O)c1ccccc1` it is 1 (active); for `COc1ccccc1N(C)S(=O)(=O)c1ccc(C(=O)N(CC(N)=O)C(C)C)cc1` it is 0.
The figure for `S=c1[nH]nc(CSc2nc3ccccc3s2)n1C1CCCCC1` is 0; for `Cc1cccc(NC(=S)NNC(=O)c2csc(C(C)C)c2)c1` it is 1 (active).
Turning to `CCC1CCCCN1C(=O)c1cc2cc(Br)ccc2oc1=O` (centres undefined), the manual score is 0.
The figure for `C/C(=N\NC(=S)Nc1ccc(F)cc1)c1ccc2c(c1)OCCO2` is 1 (active).
On to `Cc1nn2c(NCCCN(C)C)c3c(nc2c1-c1ccccc1)CCC3`, for which the manual score is -1 (active).
The figure for `COC(=O)c1ccc(CSc2nnc(Nc3ccccc3OC)s2)o1` is 0; for `CCOC(=O)C1=C(C)NC2=C(C(=O)C(C(=O)OCC)C(c3ccccc3OC)C2)C1c1ccccn1` (centres undefined) it is 0.
For `CCOn1c(=O)c(-c2cccs2)[n+]([O-])c2ccccc21`, the manual score is 3.
The figure for `CCN(CC)c1ccc2cc(-c3nc4ccccc4[nH]3)c(=O)oc2c1` is 3.
Consider `CCc1ccc(NC(=S)NNC(=O)c2ccccc2OC(F)F)cc1`, for which the manual score is 1 (active).
The figure for `CCCc1cc(-c2n[nH]c(=S)n2CC(C)C)cs1` is 0; for `CCOc1ccc2nc(/N=C/c3c(C)[nH]n(-c4ccc(C)cc4)c3=O)sc2c1` it is 1 (active); for `CNC(=S)N/N=C/c1ccc(C(C)C)cc1` it is 0.
The figure for `Fc1cc(Br)ccc1NC(=S)NCCc1ccccc1` is 0; for `O=C(COc1ccc(Br)cc1Cl)NC(=S)N1CCc2ccccc21` it is 0.5; for `CCCCCNC(=O)c1ccc2c(=O)[nH]c3c(C(=O)NCC4CCCO4)sc(=S)n3c2c1` (centres undefined) it is 0.
For `CCc1nc(SCC(=O)N2CC(=O)Nc3ccccc32)c2c(C)c(C)sc2n1` the value was 1 (active); for `CC(C)NC(=O)c1nc2ccccc2s1`, 0.
Take `O=C(N1CCCCC1)N1CCN(C(=O)N(c2ccccc2)c2ccccc2)CC1`: the manual score was 0.
For `CCN(CC)c1ccc2cc(C=O)c(=O)oc2c1` the value was 3; for `O=C(/C=C/c1ccccc1)NC(NC(=S)Nc1cccc(O)c1)C(Cl)(Cl)Cl` (centres undefined), 3; for `CCOC(=O)c1c(C)n(C)c2ccc(O)c(CN3CCC(C)CC3)c12`, -1 (active).
Take `CCCCN(CCCC)S(=O)(=O)c1ccc(NC(=O)c2ccc([N+](=O)[O-])cc2Cl)cc1`: the manual score was 0.
Consider `COCCn1nnnc1C(c1ccccc1)N1CCN(c2ccccc2)CC1` (centres undefined), for which the manual score is 0.
The figure for `Cc1ccc(S(=O)(=O)n2cnc3cc([N+](=O)[O-])ccc32)cc1C` is 0.
For `COc1cc(NC(=O)Cc2cccs2)cc(OC)c1` the value was 1 (active).
For `Cc1ccccc1C(=O)NNC(=S)NC(=O)COc1ccccc1` the value was 1 (active).
`Cc1ccc(-c2nnn(CC(=O)N3CCCCC3)n2)c(-n2cnnn2)c1`: the manual score was 0.
For `O=C(NC(=S)N1CCCCC1)c1cccs1` the value was 1 (active); for `COc1cccc(NC(=O)COc2ccc(C)cc2)c1`, 0; for `NC(=O)CSc1ncnc2c1cnn2Cc1ccccc1`, 0.
The figure for `CCOc1ccc(NC(=O)Nc2cccs2)cc1` is 1 (active); for `Cc1cccc(OCCn2c(=S)[nH]c3ccccc32)c1` it is 0.
In the case of `Cc1[nH]c2ccccc2c1CN1CCc2ccccc2C1`, the manual score is 0.
For the compound `Cc1ccnc(NC(=S)NC(=O)c2cccs2)c1`, the manual score is 1 (active).
Regarding `CCOC(=O)N1CCC(n2c(=S)[nH]c3ccccc3c2=O)CC1`, the manual score was 0.
For `Cc1ccnc(NC(=S)NC(=O)/C=C/c2ccco2)c1` the value was 0; for `Cc1ccc(C)c(OCC(O)CN2C(C)CCCC2C)c1` (centres undefined), -1 (active); for `CCOC(=O)c1cccc(NC(=O)CSc2nnc(C3CCCCC3)n2C)c1`, 0.
For `CCCCn1c(NC(=S)Nc2ccccc2)nc2ccccc21`, the manual score was 0.
With `O=C(N/N=C/c1ccccn1)c1ccc(Br)cc1`, the manual score was 1 (active).
Regarding `COc1ccc(-n2cc(-c3ccccc3)[nH]c2=S)cc1`, the manual score is 0.
For `O=C(Nc1ccc(OCC(=O)N2CCC(Cc3ccccc3)CC2)cc1)c1ccco1`, the manual score is 0.
As for `CCCCCn1c(NCc2ccco2)nc2ccccc21`, the manual score is -1 (active).
Take `COc1ccc(-c2nc(C#N)c(NCCCN(C)C)o2)cc1OC`: the manual score was 0.
As for `CCCCc1ccc(NC(=S)Nc2ccc(Cl)c(S(=O)(=O)N(C)C)c2)cc1`, the manual score was 1 (active).
The figure for `CN(C)CCNc1ncnc2c1cnn2-c1ccc(Cl)cc1` is 0.
The figure for `O=C(NCc1ccc2c(c1)OCO2)C1CCN(Cc2cnn(-c3ccccc3)c2-n2cccc2)CC1` is -1 (active); for `COCCN=c1scc(-c2cccs2)n1/N=C/c1ccc(O)c(O)c1O` it is 0; for `CC1(C)CC(=O)C2=C(C1)NC(SCC(=O)Nc1ccccc1)=C(C#N)C2c1ccco1` (centres undefined) it is 0.
For `Cc1cccc(OCC(O)Cn2c(=N)n(CCN3CCCCC3)c3ccccc32)c1` (centres undefined) the value was -1 (active).
With `Cc1cc(Cl)ccc1OCC(=O)Nc1ccccc1N1CCOCC1`, the manual score was -1 (active).
Turning to `O=C(NC(=S)Nc1ccccc1N1CCCCC1)c1ccco1`, the manual score is 0.
For `COC(=O)C1=NN(C(=O)c2ccc(Cl)cc2)C(O)(c2ccccc2)C1` (centres undefined) the value was 1 (active); for `COc1cc(OC)cc(C(=O)NC(=S)N2CCN(c3ccc(C(F)(F)F)cc3[N+](=O)[O-])CC2)c1`, 1 (active).
In the case of `Cc1cc2cc3c(cc2nc1SCC(=O)N1CCN(C(=O)c2ccco2)CC1)OCO3`, the manual score is 0.
Consider `CC(NC(=O)COc1ccccc1)C(=O)NC1=NCCS1` (centres undefined), for which the manual score is 0.
In the case of `COc1ccccc1/C=C/C(=O)NC(=S)N(C)C1CCCCC1`, the manual score was 1 (active).
For `CC1Cc2nc(SCC(=O)Nc3nc4ccccc4s3)n(C)c(=O)c2S1` (centres undefined) the value was -0.5; for `c1ccc2c(Nc3nnc(-c4ccncc4)s3)cccc2c1`, 0.
For `C/C(=N\NC(N)=S)c1ccc(Cl)s1` the value was 0.
The figure for `S=C(Nc1ccccc1Oc1ccccc1)Nc1cccc(Cl)c1Cl` is 1 (active); for `CCc1cccc(NC(=O)CCSCCC(=O)Nc2cccc(CC)c2)c1` it is 0.
Consider `COc1ccc(NC(=O)Nc2ccccc2C(=O)N2CCCC2)cc1`, for which the manual score was 1 (active).
The figure for `Cn1cccc1CNC1CCCC1` is 0.
For `O=C1NC(=S)/C(=C\c2ccc(-c3ccccc3Cl)o2)S1` the value was 3; for `Cc1ccccc1-c1nc(CN2CCC(C(=O)NCCCN3CC(C)CC(C)C3)CC2)c(C)o1` (centres undefined), -1 (active).
With `COc1ccccc1/C=C/C=N\N1CCN(Cc2ccccc2Cl)CC1`, the manual score was 0.
In the case of `Clc1ccccc1-c1nnc2sc(CCc3ccccc3)nn12`, the manual score was 0.
For `O=C(c1cnn2c(C(F)(F)F)cc(-c3cccs3)nc12)N1CCN(Cc2ccccc2)CC1` the value was -0.5; for `O=C(CSc1nnnn1-c1ccc(O)cc1)Nc1cccc(S(=O)(=O)N2CCCC2)c1`, -1 (active); for `CCCCN1C(=O)c2ccccc2C1C(=O)NC1CCCC1` (centres undefined), 0.
As for `N#CC1(Cc2ccc([N+](=O)[O-])cc2)c2ccccc2C=CN1C(=O)c1ccccc1` (centres undefined), the manual score is 0.
The figure for `CC(C)CNC(=S)NNC(=O)c1csc2c1CCC(C)C2` (centres undefined) is 0.
The figure for `S=c1[nH]nc(COc2ccccc2)n1C1CCCCC1` is 0; for `C=CCN(CC=C)C(=S)NC(=O)c1ccc(OC)c(Br)c1` it is 1 (active); for `CCCCn1c(N)c(C(=S)NC(=O)CC(C)(C)C)c(=O)n(C)c1=O` it is 1 (active).
For `CCOc1ccc(-n2c(Cc3cc(=O)[nH]c(=O)[nH]3)nnc2SC(C)C(=O)OC)cc1` (centres undefined) the value was 0; for `Brc1ccc(-c2nnc3c4ccccc4nc(N4CCOCC4)n23)cc1`, 0.
In the case of `CC(C)n1c(CCC(=O)O)ccc1-c1ccccc1`, the manual score was 0.
